Measurements reported in PubChem BioAssay (NCI).
About 79,000 compounds went through this panel and 15% of them were active in at least one assay; those are over-represented in the sample as a whole. Calls of active or inactive are those of the source. Cut-off read from the data, not from the text of the source: active = growth inhibition above about 70%; inactive = the rest.

assay: NCI Yeast Anticancer Drug Screen. Data for the mlh1 rad18 strain (AID 175); conditions: S. cerevisiae mlh1 rad18 strain growth inhibition; at 50.0 µM; active compounds read high
Procedure, shortened: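 Inhibition values reflect reduced growth of mutant yeast versus vehicle-treated controls following compound exposure; the mutations affect DNA damage repair.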

Question: For C=CCN(C)C(=O)CCCCCCCC1C(CCCCCCCC)C2(Cl)C(Cl)=C(Cl)C1(Cl)C2(Cl)Cl (stereo not given), which growth inhibition is on record?
Answer: The growth inhibition was -8.35% (inactive).

Question: With CC1=CC=NN2C(=O)[C@H](C)C2C1 (stereo not given in full) as the compound, how does the growth inhibition read?
Answer: Its growth inhibition is 9.6% (inactive).

Question: For COC1(OC)N=C(N)C2(C#N)C(C)=C3NCN(C)N=C3C12C#N (stereo not given), which growth inhibition is on record?
Answer: The growth inhibition was -51% (inactive).

Question: With Cn1c(=O)c2[nH]c(SCCc3ccccc3)nc2n(C)c1=O as the compound, how does the growth inhibition read?
Answer: The growth inhibition was -2.75% (inactive).

Question: With CCCCCC[C@H](C/C=C\CCCCCCCC(=O)OCCCC)OC(C)=O as the compound, how does the growth inhibition read?
Answer: The growth inhibition was -8.8% (inactive).

Question: Which growth inhibition does the source give for CCOc1ccccc1NCN1C(=O)c2ccccc2C1=O here?
Answer: The growth inhibition was -20.1% (inactive).

Question: For CC(=O)C(C)(C)CCC(C)(C)C(C)=O, which growth inhibition is on record?
Answer: The growth inhibition was -20.6% (inactive).

Question: Which growth inhibition does the source give for ClC(Cl)(Cl)C1CCC2CCCC21 (stereo not given) here?
Answer: The growth inhibition was -0.8% (inactive).

Question: With O=S(=O)(O)c1cc(N=Nc2cc(S(=O)(=O)O)c3ccccc3c2O)ccc1/C=C/c1ccc(N=Nc2cc(S(=O)(=O)O)c3ccccc3c2O)cc1S(=O)(=O)O as the compound, how does the growth inhibition read?
Answer: Its growth inhibition is 42.6% (inactive).

Question: Which growth inhibition does the source give for C/C(=N\Nc1ccccc1)c1sc(-c2nc(C)c(/C(C)=N/Nc3ccccc3)s2)nc1C here?
Answer: The growth inhibition was 25.2% (inactive).

Question: With CC(C)(C)C(=O)Nc1c(Cl)c(C2CC2)nn1-c1ccccc1 as the compound, how does the growth inhibition read?
Answer: Its growth inhibition is 19.4% (inactive).

Question: For CC1(C)SC(C)(C)C1=O, which growth inhibition is on record?
Answer: Its growth inhibition is -5.15% (inactive).

Question: Which growth inhibition does the source give for CC(=O)OCC1OC(n2ccc(=O)[nH]c2=O)CC1N=[N+]=[N-] (stereo not given) here?
Answer: The growth inhibition was 0.35% (inactive).

Question: With O=C(Nc1cccc(Cl)c1)c1cc2cc(N=Nc3ccc(Br)cc3)ccc2oc1=O as the compound, how does the growth inhibition read?
Answer: The growth inhibition was 18.2% (inactive).

Question: For CC(CN(C)C)CN1c2ccccc2Sc2ccccc21 (stereo not given), which growth inhibition is on record?
Answer: Its growth inhibition is 8.35% (inactive).

Question: Which growth inhibition does the source give for COC1=C(OC)C(=O)C(Sc2ccc3ccccc3c2)=C(Cl)C1=O here?
Answer: Its growth inhibition is 91.1% (active).

Question: Which growth inhibition does the source give for C[Si](C)(C)c1ccc(-c2ccccc2)cc1 here?
Answer: Its growth inhibition is -18.4% (inactive).

Question: Which growth inhibition does the source give for Cc1nc(Nc2ccc(Cl)cc2)c2cnn(-c3ccccc3)c2n1 here?
Answer: The growth inhibition was 26.9% (inactive).

Question: With ClCCOC(c1ccc(Cl)cc1)c1ccc(Cl)cc1 as the compound, how does the growth inhibition read?
Answer: Its growth inhibition is 19.8% (inactive).

Question: With Cc1ccc(OCC(=O)C2CSc3ccc(Cl)cc32)cc1 (stereo not given) as the compound, how does the growth inhibition read?
Answer: The growth inhibition was 73.5% (active).

Question: With OCc1ccccc1F as the compound, how does the growth inhibition read?
Answer: Its growth inhibition is -36.2% (inactive).

Question: For C/C(CCn1[nH]c(=O)ccc1=O)=N\N=C(N)N, which growth inhibition is on record?
Answer: Its growth inhibition is 1.7% (inactive).

Question: For S=C(N/N=C1\CSCc2ccccc21)Nc1cc(Cl)ccc1Cl, which growth inhibition is on record?
Answer: The growth inhibition was 0.5% (inactive).

Question: For O=c1/c(=C/c2ccco2)sc2nc3ccccc3n12, which growth inhibition is on record?
Answer: Its growth inhibition is 20.4% (inactive).

Question: With CO/N=C1\CC(NC(=O)C(F)(F)F)c2ccsc21 (stereo not given) as the compound, how does the growth inhibition read?
Answer: The growth inhibition was 38.9% (inactive).

Question: For COc1cc(NCCCCCNC(C)C)c2nccc(C)c2c1, which growth inhibition is on record?
Answer: The growth inhibition was 50.5% (inactive).

Question: With Cc1ccc(N(C)C(=O)Nc2ccccc2)c(C)c1 as the compound, how does the growth inhibition read?
Answer: Its growth inhibition is -12.8% (inactive).

Question: With CC(=O)n1cc(CS)c(=O)[nH]c1=O as the compound, how does the growth inhibition read?
Answer: The growth inhibition was -19.4% (inactive).

Question: With Cc1cccc(C)c1/[N+]([O-])=C/c1cccc([N+](=O)[O-])c1 as the compound, how does the growth inhibition read?
Answer: The growth inhibition was -2.25% (inactive).

Question: For COc1nc(C(O)C2OC(C)(C)OCC2O)[nH]c1C#N (stereo not given), which growth inhibition is on record?
Answer: The growth inhibition was 7.35% (inactive).

Question: For COC(CN(C)C(=S)Nc1cccc2ccccc12)OC, which growth inhibition is on record?
Answer: Its growth inhibition is -30.9% (inactive).

Question: For N#CC(C#N)c1ccc(C(C#N)C#N)cc1, which growth inhibition is on record?
Answer: The growth inhibition was -1.55% (inactive).

Question: Which growth inhibition does the source give for CCCC1c2c(ccc3ccccc23)Oc2ccc3ccccc3c21 here?
Answer: Its growth inhibition is -1.35% (inactive).

Question: For c1ccc2c(c1)ccc1c3ccccc3ncc21, which growth inhibition is on record?
Answer: The growth inhibition was 23.1% (inactive).

Question: For C=CCNC(=S)Nc1c(C)cc(C)cc1C, which growth inhibition is on record?
Answer: The growth inhibition was 12.2% (inactive).

Question: With CCn1c2ccc(N(C)C)cc2c2cc(N(C)C)ccc21 as the compound, how does the growth inhibition read?
Answer: The growth inhibition was -52.4% (inactive).

Question: With CC1(C)OC2(CC1C1(C)C=CC(=O)O1)CC1(O)C(CCC34CC13C(=O)OC4c1ccoc1)O2 (stereo not given) as the compound, how does the growth inhibition read?
Answer: The growth inhibition was 16.8% (inactive).

Question: With COc1ccc(Cl)cc1NC(=O)Oc1cc2ccccc2cc1C(=O)Nc1ccccc1 as the compound, how does the growth inhibition read?
Answer: Its growth inhibition is -13.8% (inactive).

Question: Which growth inhibition does the source give for O=C(O)C(Cc1ccc(OS(=O)(=O)Cc2ccccc2)cc1)NS(=O)(=O)Cc1ccccc1 (stereo not given) here?
Answer: Its growth inhibition is 24.1% (inactive).

Question: For O=C1OC(c2ccccc2Cl)Sc2ccccc21 (stereo not given), which growth inhibition is on record?
Answer: Its growth inhibition is 32.8% (inactive).
